Bioassay records: PubChem BioAssay, several laboratories
Ins promoter up – MIN6 insulin promoter up-regulation; MIN6 insulin promoter-GFP reporter, high-content imaging; hits give high values; z-score at 5 µM; 0.3% of 190,000 active;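 active = z-score above 3 at 5 µM with at least 500 cells counted in the well; inconclusive = wells under 500 cells, flagged as cytotoxic or low count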
Autophagy HCS – alters autophagy in cells; 0.98% of 190,000 active; MEF GFP-LC3 puncta imaging; test concentration mostly 10 µM; calls only at 10 µM (by protocol); AID 463193;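 active = percentage of spot-positive cells more than 3 SD above its plate mean, without a fluorescence outlier flag or 80% toxicity; inconclusive = no clear call, values can overlap the other calls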
L major viab – reduces viability of Leishmania major promastigotes. inhibition, % at 10 µM. 9% of 200,000 active. resazurin fluorescence viability; in the data active = inhibition above about 50%;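 note: promastigotes grown with compound for 44 hours at 28 °C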
WT yeast gro inh – growth inhibition of WT yeast, mitochondrial fusion screen | mitochondrial fusion phenotypic screen, WT strain | 2.1% of 190,000 active | inhibition, % at 10 µM; in the data active = inhibition above about 58%; tested in S. cerevisiae
INS promoter inh – TRM-6 insulin promoter activity inhibition; TRM-6 cells (human fetal islet line), insulin promoter-eGFP reporter, imaging; reporter expression induced with tamoxifen; inhibition, % at 2 µM; 0.9% of 130,000 active; AID 1273;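 active = inhibition above the mean plus 3 SD, with well images judged a real hit on visual review, cut at about 60% in these data, passing the limit was not always enough; inconclusive = inhibition over the cutoff but images rejected on review; inactive = inhibition not above the cutoff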
A number is an active result; 0 = inactive; ? = inconclusive; - = no result given; + = active, no number. Hits are enriched below; roughly 11% of the tested compounds scored in any of these assays.

SMILES	Ins promoter up	Autophagy HCS	L major viab	WT yeast gro inh	INS promoter inh
CCN(CC)S(=O)(=O)c1ccc2c3c(cccc13)C(=O)N2	0	+	0	0	?
COc1ccc(CN2CCC(CO)(Cc3ccccc3C(F)(F)F)CC2)c(F)c1	0	0	77	0	-
COc1ccc(CC2(CO)CCN(Cc3cccc4nccnc34)CC2)cc1	0	0	0	0	0
CCCC(=O)Nc1ccccc1Sc1ncnc2scc(-c3ccccc3)c12	0	0	55	0	0
Cn1c(SCC(=O)N2c3ccccc3CCc3ccccc32)nnc1-c1ccc(O)cc1	0	0	0	0	0
CCn1c(=NC(=O)c2ccc(S(=O)(=O)N3CCOCC3)cc2)sc2cccc(OC)c21	-	0	100	0	0
Cc1ccc(/C=N/NC(=O)c2cc(C3CC3)nc3ccccc23)o1	?	0	0	0	0
COc1ccc(NS(=O)(=O)c2ccc(OC)c(NC(=O)CCC3CCCCC3)c2)cc1	0	0	0	0	0
CCOC(=O)N1CCN(CC(O)c2ccccc2)CC1 (configuration not stated)	-	0	0	0	-
O=c1c(Cl)c(N2CCN(S(=O)(=O)c3ccc(F)cc3)CC2)cnn1-c1cccc(Cl)c1	-	0	98	0	0
COc1cc(NC(=O)c2cccs2)c(C(=O)OCC(=O)NC(C)c2ccccc2)cc1OC (configuration not stated)	0	0	0	0	70.3
Cc1ccc(/C=C/c2nc3ccccc3[nH]2)o1	0	0	0	0	71
COc1ccc(Oc2ccc(/C=N/NC(=O)c3cccnc3)cc2[N+](=O)[O-])cc1	0	0	0	0	-
O=C(Nc1ccc2c(c1)OCO2)N1CCN(C/C=C/c2ccccc2)CC1	0	0	74	0	0
CCN1CCN(c2nc(N)c([N+](=O)[O-])c(Nc3cccc(C)c3)n2)CC1	0	0	99.9	0	0
Cc1ccc(/C=C/C(=O)Nc2sc(C)c(C)c2C(=O)OC(C)C)o1	0	0	50.8	0	0
CNC(=S)N1N=C(c2ccc(Br)cc2)CC1c1ccc(N(C)C)cc1 (configuration not stated)	0	0	51.4	0	-
Cc1ccc(NC(=S)NCCC2=CCCCC2)cc1	0	0	0	68.3	0
CCOC(=O)Cc1csc(NC(=O)c2c(O)c3ccccc3n(CC(C)C)c2=O)n1	0	0	79	0	-
O=C(NCc1ccccc1)c1cccc(NC(=O)c2ccco2)c1	0	0	98	0	0
O=C(c1ccc(Br)cc1)N(Cc1nc2ccccc2c(=O)[nH]1)C1CCCC1	0	0	0	0	-
CCN(CC)CC1CCCCN1CC(=O)N1c2ccccc2C(=O)Nc2cccnc21 (configuration not stated)	0	-	-	0	-
CC(=O)c1ccc(N2CCN(C(=S)Nc3cccc(Cl)c3)CC2)cc1	0	0	57	0	0
O=S(=O)(c1ccc(Cl)cc1)N1CCN(Cc2ccc(O)c3ncccc23)CC1	0	0	98	0	0
Cc1ccc(CNC(=O)Cc2ccc(-n3cccc3)cc2)cc1	0	0	0	0	0
SMILES	Ins promoter up	Autophagy HCS	L major viab	WT yeast gro inh	INS promoter inh
CCC1CSC(Nc2ccc(C(=O)/C=C/c3ccc(OC)c(OC)c3)cc2)=N1 (configuration not stated)	0	0	96	64	0
CCc1cc(-c2n[nH]c(=S)n2Cc2ccccc2)cs1	0	0	0	65	0
COc1ccc(-c2cc(C(=O)Nc3ccccc3N3CCOCC3)c3ccccc3n2)cc1OC	0	0	64	0	-
O=C(COC(=O)c1cc(S(=O)(=O)N2CCCCC2)ccc1N1CCOCC1)NC1CCS(=O)(=O)C1 (configuration not stated)	0	0	0	0	-
CC1CN(CCOc2ccc(Cl)cc2Cl)CC(C)O1 (configuration not stated)	0	0	0	0	0
CSc1nsc(SCC(=O)N2CCCCC2)n1	-	0	0	0	0
Cc1nnc(SC(=O)N2c3ccccc3Sc3ccccc32)s1	0	0	63	0	-
Oc1ccc(/C=N/n2c(-c3ccco3)csc2=Nc2cccnc2)c(O)c1	0	0	99	0	0
CCOC(=O)c1ccc(-n2ccnc2)c(NC(=O)c2ccc(Cl)cc2)c1	0	0	81	0	0
Cc1nc(NC(=O)c2ccco2)sc1-c1csc(Nc2ccc(Cl)cc2Cl)n1	-	0	73.7	70.9	0
O=C(NCc1ccco1)c1ccc(COc2cc(Cl)ccc2Cl)cc1	0	0	0	0	-
CCN(CC)c1ccc(NC(=O)Nc2ccccc2C(F)(F)F)cc1	0	0	0	63.1	0
NS(=O)(=O)c1ccc(N2N=C(c3ccccc3)CC2c2cccc(F)c2)cc1 (configuration not stated)	0	0	0	85	0
CCNc1nc(Oc2c(Cl)cccc2Cl)cc(C(F)(F)F)n1	-	0	77	0	0
CCc1ccc(-c2cn(C3CCCCC3)c(=S)[nH]2)cc1	-	0	0	68	0
Cc1ccc(S(=O)(=O)NC(=O)NC(C)Cc2ccccc2)cc1 (configuration not stated)	0	0	0	0	-
CCN(CC)S(=O)(=O)c1cc(NC(=O)C(C)N2CCN(c3ccccn3)CC2)ccc1C (configuration not stated)	0	0	0	0	-
Cc1ccc(C)c(NC(=S)N(Cc2ccco2)C(C)c2cccs2)c1 (configuration not stated)	-	0	63	69	0
COC(=O)c1ccccc1S(=O)(=O)N1Cc2cc([N+](=O)[O-])ccc2Oc2ccccc21	0	0	86	0	0
CCn1c2ccccc2c2cc(/C=N/n3cnnc3)ccc21	0	+	0	0	-
CCOC(=O)N1CCC(NS(=O)(=O)c2ccc3c(c2)OCC(=O)N3)CC1	0	0	0	0	-
CC1(C)CC(=O)C(C=NCCN2CCNCC2)=C(O)C1	0	0	0	0	0
CCOc1ccc(-c2[nH]ncc2Oc2ccccc2OC)c(O)c1	0	0	0	0	-
CCOc1cc(S(=O)(=O)NCc2cccnc2)c(C)cc1C	0	0	0	0	-
C=C(C)Cn1cnc2c(oc3nc4c(cc32)CCCC4)c1=O	0	-	-	-	-
SMILES	Ins promoter up	Autophagy HCS	L major viab	WT yeast gro inh	INS promoter inh
O=C(NC(=S)N1CCCCC1)C12CC3CC(CC(C3)C1)C2	-	0	0	-	0
COc1ccccc1OCCCOc1ccc(C)cc1Br	0	0	0	0	0
CC(C)NS(=O)(=O)c1ccc(NC(=O)NC2CCCCC2)cc1	0	0	0	0	0
C=CCN(c1ccccc1)S(=O)(=O)c1cccc(C(=O)OCC(=O)NCCOC)c1	0	-	-	-	-
COc1cc(/C=C2\SC(=S)N(CC(=O)Nc3ccc(O)cc3)C2=O)cc(OC)c1OC	0	0	0	0	-
CCn1c(SCC(=O)c2ccccc2)nnc1-c1cccs1	0	0	0	0	0
CCc1ccc(OCC(=O)Nc2ncn[nH]2)cc1	0	0	0	0	0
Cc1cc(N/N=C\c2ccccc2)nc(-c2ccccc2O)n1	0	0	74	0	0
C=C(C)CNC(=S)Nc1sc2c(c1C(=O)OCC)CC(C)(C)OC2	0	0	0	0	-
Cc1cccc(-c2nc3cc(NC(=O)C4CCCO4)ccc3o2)c1 (configuration not stated)	0	0	75	0	0
c1ccc(CSc2ccc(-c3cccnc3)nn2)cc1	0	0	0	0	0
COc1ccc(NC(=O)c2ccco2)cc1NC(=O)c1ccc(Br)o1	0	0	0	0	73
CCOC(=O)C1=C(C)N=C2SC(C)C(=O)N2C1/C=C/c1ccccc1OC (configuration not stated)	0	0	0	0	0
Cc1c(C(=O)c2ccc(Cl)c(Cl)c2)cnc2cc3c(cc12)OCO3	-	0	0	61	0
C/C(=N/O)c1ccc2c(c1)OCCOCCOc1cc(/C(C)=N/O)ccc1OCCOCCO2	0	0	0	0	0
COC1(OC)C(/C=C/c2ccc(Cl)cc2)C(C#N)(C#N)C1(OC)OC (configuration not stated)	-	0	85	0	0
